In PubChem BioAssay (Tox21):
Results filed as inconclusive are left out. Where a call stands in place of a potency, no number is given. Activity calls are given as the source filed them. The call rests on the fitted dose curve; in most records, active means well fitted cell-killing curve with a large enough effect in the repeat runs; inconclusive means weak or mixed curves, or effect the other way; inactive means no such curve, though single readings can be large or run the other way. Starred links: 1 amine or outer side, 2 acyl side, 3 side chain; linkers in the order of their positions; H or OH if unused. Positions of bridges follow the written chain, without caps; N, C: chain ends. Non-standard residues stand in square brackets, D forms with d. Residues, ends and D or L forms follow the SMILES beside them. *: point of attachment. X5 = NC1=N[C@@H]([C@H](N[*:1])C(=O)[*:2])C[C@H](O)N1; ΔAla(Z-3-ureido) = NC(=O)N/C=C(\N)C(=O)O; β3hOrn = NCCC[C@H](N)CC(=O)*; Dap = NC[C@H](N)C(=O)O

test: qHTS assay to identify small molecule antagonists of the thyroid receptor (TR) signaling pathway - cell viability counter screen (AID 743064); settings: GH3.TRE-Luc viability, CellTiter-Fluor, 24 h; series mostly up to 70.3 µM; further: nearly all actives have a fitted effect of over 50% in size
Procedure, shortened: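 Same-well viability check: GH3.TRE-Luc cells stimulated with 1 nM T3 alongside test compound for 23.5 h, followed by CellTiter-Fluor fluorescence.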
Potency means the concentration at half of the fitted maximal effect.

Compound | Potency
C=C1c2c(Cl)ccc(O)c2C(O)=C2C(=O)[C@]3(O)C(O)=C(C(N)=O)C(=O)[C@@H](N(C)C)[C@@H]3[C@@H](O)[C@H]12 | inactive
O=P(O)(O)C(O)(Cc1cnc2ccccn12)P(=O)(O)O | inactive
CCCCCCCCCCCCCCCCCC(=O)OCCO | inactive
COc1cc(S(C)=O)ccc1-c1nc2ncccc2[nH]1 (centres undefined) | inactive
c1ccc2c(CCC3CCNCC3)c[nH]c2c1 | 18.8 µM (active)
CN[C@@H]1[C@@H](O)[C@@H](O[C@@H]2[C@@H](O)[C@H](OC3OC(CN)=CCC3N)[C@@H](N)C[C@H]2N)OC[C@]1(C)O (some centres undefined) | inactive
Cc1cc(Nc2ccccc2C(=O)O)ccc1Cl | inactive
NCCCC[C@H](NC(=O)[C@@H]1CCCN1C(=O)[C@@H]1CSSC[C@H](N)C(=O)N[C@@H](Cc2ccccc2)C(=O)N[C@@H](Cc2ccccc2)C(=O)N[C@@H](CCC(N)=O)C(=O)N[C@@H](CC(N)=O)C(=O)N1)C(=O)NCC(N)=O | inactive
O=c1[nH]cnc2[nH]cc(CN3CCCCC3)c12 | inactive
O=C(O)c1ccc(OCCn2ccnc2)cc1 | inactive
CNC[C@@H]1CC[C@@H](N)[C@@H](O[C@H]2[C@H](O)[C@@H](O[C@H]3OC[C@](C)(O)[C@H](NC)[C@H]3O)[C@H](N)C[C@@H]2N)O1 | inactive
CN(CCO)CC(O)Cn1cnc2c1c(=O)n(C)c(=O)n2C (centres undefined) (tested in a mixture with another compound) | inactive
Nc1ccn(C[C@@H](CO)OCP(=O)(O)O)c(=O)n1 | inactive
CN=C(NC)NCc1ccccc1 | inactive
C[N+](C)(CCCCCC[N+](C)(C)C1c2ccccc2-c2ccccc21)C1c2ccccc2-c2ccccc21 | inactive
Nc1ncnc(Nc2ccc(Cl)cc2)n1 | inactive
O=P(O)(O)OC(Cn1cncn1)(Cn1cncn1)c1ccc(F)cc1F | inactive

Compound | Potency
C[C@]12C=CC(=O)C=C1CC[C@@H]1[C@@H]2[C@@H](O)C[C@@]2(C)[C@H]1CC[C@]2(O)C(=O)COC(=O)CCC(=O)O | inactive
CCCC(=O)N1CCCN(c2nc(N)c3cc(OC)c(OC)cc3n2)CC1 | inactive
OCC(O)COc1ccc(Cl)cc1 (centres undefined) | inactive
C[C@]12CCC(=O)C=C1CC[C@@H]1[C@@H]2[C@@H](O)C[C@@]2(C)[C@H]1CC[C@]2(O)C(=O)COP(=O)(O)O | inactive
Cc1ccccc1CNc1ncnc2c1ncn2[C@@H]1O[C@H](CO)[C@@H](O)[C@H]1O | inactive
CC(=O)OC[C@H]1O[C@@H](O[C@H]2[C@H](O)[C@@H](OC(=O)c3ccccc3C(=O)O)[C@H](O)O[C@@H]2COC(C)=O)[C@H](O)[C@@H](OC(=O)c2ccccc2C(=O)O)[C@@H]1O | inactive
CCC(C)C(C(=O)OCC[N+](C)(CC)CC)c1ccccc1 (centres undefined) | inactive
CCOC(=O)[C@H](CCc1ccccc1)N[C@H]1CCCN2CCC[C@@H](C(=O)O)N2C1=O | inactive
C#CCC(Cc1cnc2nc(N)nc(N)c2n1)c1ccc(C(=O)N[C@@H](CCC(=O)O)C(=O)O)cc1 (some centres undefined) | inactive
CCN(CC)c1ccc(N=Nc2ccc(S(=O)(=O)N(C)C)cc2)c(S(=O)(=O)NCC[n+]2ccccc2)c1 | inactive
NCCC[C@H](N)CC(=O)N[C@H]1CNC(=O)[C@H]([C@H]2C[C@H](O)NC(N)=N2)NC(=O)/C(=C/NC(N)=O)NC(=O)[C@H](CO)NC(=O)[C@H](CO)NC1=O (β3hOrn-[Dap]SS[ΔAla(Z-3-ureido)][X5]; lactam 1-C) | inactive
O=C[C@H](O)[C@@H](O)[C@H](O[C@H]1O[C@H](CO)[C@@H](O[C@H]2O[C@H](CO)[C@@H](O)[C@H](O)[C@H]2O)[C@H](O)[C@H]1O)[C@H](O)CO | inactive
CC(=O)N[C@@H](CC(=O)N[C@@H](CCC(=O)O)C(=O)O)C(=O)O | inactive
CC1(C)S[C@@H]2[C@H](NC(=O)C(C(=O)Oc3ccc4c(c3)CCC4)c3ccccc3)C(=O)N2[C@H]1C(=O)O (some centres undefined) | inactive
CC(=O)OCC(=O)[C@@]1(O)[C@H](C)C[C@H]2[C@@H]3C[C@H](F)C4=CC(=O)C=C[C@]4(C)[C@H]3[C@@H](O)C[C@@]21C | inactive
C[C@H]1C[C@H]2[C@@H]3CCC4=CC(=O)C=C[C@]4(C)[C@@]3(F)[C@@H](O)C[C@]2(C)[C@@]1(O)C(=O)CCl | inactive
C[C@]12CC[C@@H]3c4ccc(OS(=O)(=O)O)cc4CC[C@H]3[C@@H]1CCC2=O | inactive
